In PubChem BioAssay (NCI):
Where “and” joins values, the source holds several entries; their conditions need not be identical. Equal entries are not always repeated. Compounds without any hit were thinned out: in the full panel of roughly 83,000, 20% have a hit.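 96-well plates, one dose, 48 hours. Percent growth reported; active if below 10.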 Calls of active or inactive are those of the source.

The molecules below were run on TK-10 renal (assay: NCI-60 one-dose screen, 48 h (100 = growth as untreated, 0 = no growth, -100 = all killed)). Details: 10 µM.
Description: Growth inhibition of the TK-10 human tumor cell line is measured as a screen for anti-cancer activity. Cells are grown in 96 well plates and exposed to the test compound for 48 hours. Compounds are tested at a single concentration, which is 10^-5 M for most compounds. The reported endpoint is percent growth (GI% or GIPRCNT), where numbers from 0 - 100% represent growth inhibition, and numbers from -100% - 0 represent cell death. For example, a value of 40 represents 60% growth inhibition. A value of 0 means no net growth occurred over the course of the experiment. A value of -40 indicates 40% of cells at the beginning of the experiment died by the end of the experiment. A value of -100 means all cells are dead at the end of the experiment.
NCI-60 Human Tumor Cell Lines Screen was performed using the standard one-dose NCI protocol, which is described in more detail at https://dtp.cancer.gov/discovery_development/nci-60/default.htm.
Compounds with GIPRCNT values below 10 were considered active. Activity score was based on GIPRCNT using the following formula: […]
Score is 0 for GIPRCNT values of 100 or above, 50 for GIPRCNT values of 0, and 100 for GIPRCNT values of -100.

Compound	growth
c1ccc2c(c1)[nH]c1c2cc[n+]2cc3c(cc12)CCCC3	69.2% (inactive)

Same assay, conditions: 10 µM unless noted

Compound	growth
O=C1Cc2cc(CCN3CCN(CCOCCO)CC3)c(Cl)cc2N1Cc1ccc(-c2ccccc2-c2nn[nH]n2)cc1	111% (inactive)
N=c1ccn2c(n1)O[C@@H]1[C@@H](O)[C@H](CO)O[C@@H]12	67.2% (inactive)
O=C(Nc1ncc([N+](=O)[O-])s1)c1cccc([N+](=O)[O-])c1	23.4% (inactive)
COc1ccc2c(c1)C(=O)/C(=C/c1cccc(OCC(=O)c3ccccc3)c1)CC2	107% (inactive)
Cc1nnc(Nc2ccc(NC(=O)Nc3ccc(Cl)cc3)cc2)c2ccccc12	51.7% (inactive)
O=[P@@]1(c2ccccc2)O[C@H](COCc2ccccc2)[C@@H](OCc2ccccc2)[C@H](OCc2ccccc2)[C@H]1NCc1ccccc1	13.5% (inactive)
CCSc1nnc2n(Cc3ccccc3)c(=O)c3c(C)c(C(N)=O)sc3n12	111% (inactive)
Cc1cc2c(cc1[N+](=O)[O-])NC(CNC(C)C)CC2 (stereo not given)	97.1% (inactive)
O=C(Nc1ccc(Cl)cc1)c1cc2c(cc1O)[nH]c1ccccc12	4.83% (active)
COC(=O)[C@]1(CCSC)N[C@H](c2cn(-c3ccccc3)nc2C)[C@@H]2C(=O)N(c3ccc(C)cc3)C(=O)[C@@H]21	104% (inactive)
Nc1ccc2c3c(cccc13)-c1ccccc1-2	116% (inactive)
CCC1=C(c2ccc(OC)cc2)C(C)(C)Oc2c1ccc(O)c2CN1CCCC1	57.3% (inactive)
COc1c(O)cc2oc3cc(O)c(CC=C(C)C)c(O)c3c(=O)c2c1C/C=C(\C)CCC=C(C)C	37.3% (inactive)
Cc1nc2cc(NC(=O)CN3CCN(CCN4C(=O)c5cccc6cccc(c56)C4=O)CC3)ccc2s1	87.9% (inactive)
CCC[C@H](N[C@@H](C)C(=O)N1[C@H](C(=O)O)C[C@@H]2CCCC[C@@H]21)C(=O)OCC	113% (inactive)
COC(=O)c1ccc2c(c1)nc(-c1ccc(O)c(OC)c1)n2-c1cc(C(C)(C)C)[nH]n1	116% (inactive)
COC(=O)CCC1=C(C)/C(=C/c2[nH]c(-c3ccc[nH]3)cc2OC)N=C1C	28.1% (inactive)
Cn1[nH]cc(/C=N/C(N)=O)c1=O	109% (inactive)
O=C(NCCc1ccccc1)C1CCC(=O)N1Cc1ccc(Br)cc1 (stereo not given)	99.7% (inactive)

Compound	growth
O=C(Nc1ccccc1Cl)c1cnc2ccc(C3CCNCC3)cn12	-13.2% (active)
Cc1cc(O)c2c(c1)C[C@H]1[C@@H]3CC[C@H]4CC(=O)CC[C@]4(C)[C@H]3CC(=O)[C@]21C	92.5% (inactive)
NNC(=O)C1CC2c3ccccc3C1c1ccccc12 (stereo not given)	97.5% (inactive)
CCN(CC)c1ccc(C(O)C2=CC(=O)c3ccccc3C2=O)cc1 (stereo not given)	-31.4% (active)
CCCCCCC(C)(O)c1ccccc1 (stereo not given)	106% (inactive)
CC(=O)c1cc(C(=O)c2ccc3c(c2)Sc2ccccc2N3)c2c(C)cc(C)cn12	34.6% (inactive)
Cc1ccccc1NC(=O)c1cc2ccccc2cc1O	60.1% (inactive)
COc1ccc(/C=N/NC(=O)c2ccc(S(C)(=O)=O)cc2)cc1OC	96.9% (inactive)
Fc1ccc(-c2nnc(/C=C/c3cn(-c4ccccc4)nc3-c3ccccc3)o2)cc1	107% (inactive)
CCOC(Cc1c(N)[nH]c(=S)[nH]c1=O)OCC	108% (inactive)
Cn1cc(-c2nc(-c3c[nH]c4ncccc34)cs2)c2cccnc21	31% (inactive)
Oc1[nH]c2ccccc2c1/C=c1/ccc2c(c1)N=C(c1cc(F)cc(F)c1)N=2	114% (inactive)
CCCc1cccc(CCC)c1O	116% (inactive)
C=C(C)[C@@H]1C/C=C(/C=O)CC[C@@H]2O[C@@]2(C)CC/C=C(\C)CC1	114% (inactive)
Fc1ccc([C@@H]2CCNC[C@H]2COc2ccc3c(c2)OCO3)cc1	58.4% (inactive)
CCCCOc1ccc(C(C)(C)c2ccc(OCCCC)cc2)cc1	107% (inactive)
COC(=O)[C@]1(CCSC)N[C@H](c2cn(-c3ccccc3)nc2C)[C@@H]2C(=O)N(c3ccccc3)C(=O)[C@@H]21	118% (inactive)
O=C(Nc1ccc(Cl)cc1)Nc1ccc(Nc2nncc3ccccc23)cc1	32% (inactive)
Nc1ccccc1-c1ccc([N+](=O)[O-])cc1	72.7% (inactive)

Same assay, conditions: 100 µM

Compound	growth
c1ccc2c(c1)[nH]c1c2cc[n+]2cc3c(cc12)CCCC3	-97.9% (active) and -92.5% (active)
